Measured values: PMC7862700, “An all-to-all approach to the identification of sequence-specific readers for epigenetic DNA modifications on cytosine”

Columns and labels:
Assay in all cases: DAPPL (digital affinity profiling via proximity ligation, sequencing); 10 mM Tris-HCl pH 7.5, 50 mM NaCl, 1 mM DTT, 4% glycerol, room temperature, 30 min; GST-TFs on glutathione beads, 16-mer random dsDNA library, 0.1% formaldehyde crosslink after washing; high values mean tight binding
Conditions in all cases: protein: recombinant; tags: N-terminal GST; dsDNA, one strand shown
FLI1 = target: T1, FLI1 (Homo sapiens, UniProt Q01543 1-452)
T1 sequence: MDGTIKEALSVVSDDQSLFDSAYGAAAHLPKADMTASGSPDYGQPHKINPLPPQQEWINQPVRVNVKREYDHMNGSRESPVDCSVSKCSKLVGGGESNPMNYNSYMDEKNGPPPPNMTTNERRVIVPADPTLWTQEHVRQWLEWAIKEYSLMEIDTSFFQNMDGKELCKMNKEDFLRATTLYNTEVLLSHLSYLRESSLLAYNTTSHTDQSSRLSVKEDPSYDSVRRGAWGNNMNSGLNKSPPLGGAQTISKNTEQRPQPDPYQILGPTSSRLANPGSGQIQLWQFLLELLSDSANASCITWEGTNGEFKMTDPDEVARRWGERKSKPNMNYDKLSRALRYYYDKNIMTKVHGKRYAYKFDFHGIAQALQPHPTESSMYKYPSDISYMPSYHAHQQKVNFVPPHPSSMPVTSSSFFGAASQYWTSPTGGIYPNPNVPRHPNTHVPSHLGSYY
Outline: (§1)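 The binding signal reported is, for every hexamer, its read frequency for a factor over its read frequency for the tag-only sample. Reads came from pools of yeast-expressed, GST-fused human transcription factors on glutathione beads, barcoded with DNA and mixed with that sample, which were incubated with 200 nmole of a random double-stranded 16-mer DNA library in Tris/NaCl/DTT/glycerol buffer at room temperature for 30 min. After washing, the pools were crosslinked with 0.1% formaldehyde, proximity-ligated with BsaI/T4 ligase for 1 h at 37 °C, PCR-amplified and sequenced on an Illumina NextSeq500.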

ELK1 = target: T2, ELK1 (Homo sapiens, UniProt P19419 1-428)
T2 sequence: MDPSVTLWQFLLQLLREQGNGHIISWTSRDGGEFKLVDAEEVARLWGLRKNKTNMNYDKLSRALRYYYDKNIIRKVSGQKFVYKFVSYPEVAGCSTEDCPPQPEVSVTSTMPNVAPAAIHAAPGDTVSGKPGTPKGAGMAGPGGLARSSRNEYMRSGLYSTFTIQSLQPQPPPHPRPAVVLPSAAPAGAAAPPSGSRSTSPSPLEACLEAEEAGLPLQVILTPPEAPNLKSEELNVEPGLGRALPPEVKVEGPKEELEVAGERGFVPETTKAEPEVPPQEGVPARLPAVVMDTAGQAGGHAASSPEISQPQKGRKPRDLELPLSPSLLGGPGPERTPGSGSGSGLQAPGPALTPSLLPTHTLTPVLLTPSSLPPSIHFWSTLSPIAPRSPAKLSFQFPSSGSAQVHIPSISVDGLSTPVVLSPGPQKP
Outline: as §1

GABPA = target: T3, GABPA (Homo sapiens, UniProt Q06546 1-454)
T3 sequence: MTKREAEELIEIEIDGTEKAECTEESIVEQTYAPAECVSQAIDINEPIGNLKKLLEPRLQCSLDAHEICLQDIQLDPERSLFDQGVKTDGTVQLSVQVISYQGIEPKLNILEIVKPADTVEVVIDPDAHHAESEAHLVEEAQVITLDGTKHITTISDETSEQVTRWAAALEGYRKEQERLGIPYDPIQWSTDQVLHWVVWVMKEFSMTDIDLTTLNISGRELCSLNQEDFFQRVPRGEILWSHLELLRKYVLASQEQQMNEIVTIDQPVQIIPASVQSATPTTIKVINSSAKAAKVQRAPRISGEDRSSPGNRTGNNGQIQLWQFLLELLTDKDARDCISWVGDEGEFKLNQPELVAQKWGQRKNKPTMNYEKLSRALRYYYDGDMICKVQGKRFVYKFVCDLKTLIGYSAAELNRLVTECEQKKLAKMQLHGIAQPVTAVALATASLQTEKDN
Outline: as §1

ERG = target: T4, ERG (Homo sapiens, UniProt P11308 1-479)
T4 sequence: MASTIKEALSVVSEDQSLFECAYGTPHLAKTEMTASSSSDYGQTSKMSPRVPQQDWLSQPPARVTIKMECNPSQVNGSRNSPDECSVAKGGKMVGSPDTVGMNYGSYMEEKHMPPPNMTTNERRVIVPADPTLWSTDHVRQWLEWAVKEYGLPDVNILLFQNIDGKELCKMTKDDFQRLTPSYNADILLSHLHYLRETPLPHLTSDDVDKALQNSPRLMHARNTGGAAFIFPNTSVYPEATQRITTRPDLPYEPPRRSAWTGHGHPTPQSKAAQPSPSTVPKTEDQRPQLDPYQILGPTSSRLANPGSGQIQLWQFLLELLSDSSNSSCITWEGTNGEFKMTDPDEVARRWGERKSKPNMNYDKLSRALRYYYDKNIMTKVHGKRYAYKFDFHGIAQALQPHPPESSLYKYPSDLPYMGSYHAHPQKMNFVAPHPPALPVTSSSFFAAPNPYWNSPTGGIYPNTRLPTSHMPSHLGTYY
Outline: as §1

ELF1 = ELF1 (Homo sapiens, UniProt P32519 1-619)
Outline: as §1

EHF = target: T5, EHF (Homo sapiens, UniProt Q9NZC4 1-300)
T5 sequence: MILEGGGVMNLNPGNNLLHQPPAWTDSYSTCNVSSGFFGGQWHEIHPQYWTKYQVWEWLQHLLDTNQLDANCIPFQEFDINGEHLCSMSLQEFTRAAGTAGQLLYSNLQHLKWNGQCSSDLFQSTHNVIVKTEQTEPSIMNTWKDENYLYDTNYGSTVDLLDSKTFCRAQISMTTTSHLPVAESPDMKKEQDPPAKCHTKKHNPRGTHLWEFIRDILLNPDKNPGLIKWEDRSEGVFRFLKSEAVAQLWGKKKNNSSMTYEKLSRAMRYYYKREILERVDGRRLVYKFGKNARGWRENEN
Outline: as §1

SPI1 = SPI1 (Homo sapiens, UniProt P17947 1-270)
Outline: as §1

SPIB = SPIB (Homo sapiens, UniProt Q01892 1-262)
Outline: as §1

ELK3 = target: T6, ELK3 (Homo sapiens, UniProt P41970 1-407)
T6 sequence: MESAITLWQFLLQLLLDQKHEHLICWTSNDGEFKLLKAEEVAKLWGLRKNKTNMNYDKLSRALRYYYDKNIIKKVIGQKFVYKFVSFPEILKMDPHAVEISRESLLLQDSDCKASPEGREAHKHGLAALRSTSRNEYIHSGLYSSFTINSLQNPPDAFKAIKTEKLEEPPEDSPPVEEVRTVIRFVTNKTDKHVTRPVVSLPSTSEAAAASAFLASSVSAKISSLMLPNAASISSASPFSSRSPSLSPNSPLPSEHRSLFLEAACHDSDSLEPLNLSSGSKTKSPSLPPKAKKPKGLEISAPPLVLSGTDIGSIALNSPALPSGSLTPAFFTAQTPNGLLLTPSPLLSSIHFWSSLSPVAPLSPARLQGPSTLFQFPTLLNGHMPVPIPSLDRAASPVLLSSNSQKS
Outline: as §1

Chain of ELF1 (P32519 whole entry): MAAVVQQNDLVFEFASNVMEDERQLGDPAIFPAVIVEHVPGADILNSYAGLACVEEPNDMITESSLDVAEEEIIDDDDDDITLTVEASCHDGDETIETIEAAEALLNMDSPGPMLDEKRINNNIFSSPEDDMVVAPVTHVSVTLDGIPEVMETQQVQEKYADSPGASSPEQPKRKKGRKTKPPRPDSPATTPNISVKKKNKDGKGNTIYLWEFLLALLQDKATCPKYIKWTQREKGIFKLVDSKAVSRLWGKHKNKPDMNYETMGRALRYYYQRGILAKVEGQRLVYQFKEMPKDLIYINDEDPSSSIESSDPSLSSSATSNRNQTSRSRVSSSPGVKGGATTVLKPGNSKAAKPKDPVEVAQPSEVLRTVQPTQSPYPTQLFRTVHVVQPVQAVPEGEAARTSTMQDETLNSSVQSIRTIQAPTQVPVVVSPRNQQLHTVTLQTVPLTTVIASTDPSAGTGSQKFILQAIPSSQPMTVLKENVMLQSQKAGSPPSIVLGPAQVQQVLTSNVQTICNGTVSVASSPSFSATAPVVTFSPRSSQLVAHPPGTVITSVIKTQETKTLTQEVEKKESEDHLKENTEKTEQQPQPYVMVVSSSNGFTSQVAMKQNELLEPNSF
Chain of SPIB (Q01892 whole entry): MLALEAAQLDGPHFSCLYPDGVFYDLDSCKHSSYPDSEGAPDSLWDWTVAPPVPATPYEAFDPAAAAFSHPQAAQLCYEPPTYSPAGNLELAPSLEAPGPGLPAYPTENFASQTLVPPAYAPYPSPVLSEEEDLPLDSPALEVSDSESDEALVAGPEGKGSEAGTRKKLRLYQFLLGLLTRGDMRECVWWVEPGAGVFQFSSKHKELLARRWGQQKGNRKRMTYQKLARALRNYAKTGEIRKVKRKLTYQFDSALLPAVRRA

Sequence | binding signal (FLI1) | binding signal (ELK1) | binding signal (GABPA) | binding signal (ERG) | binding signal (ELF1) | binding signal (EHF) | binding signal (SPI1) | binding signal (SPIB) | binding signal (ELK3)
GAAACG | 1.17 fold enrichment (6-mer frequency, TF over GST control) | 1.26 fold enrichment (6-mer frequency, TF over GST control) | 1.2 fold enrichment (6-mer frequency, TF over GST control) | 1.38 fold enrichment (6-mer frequency, TF over GST control) | 1.18 fold enrichment (6-mer frequency, TF over GST control) | 1.19 fold enrichment (6-mer frequency, TF over GST control) | 1.17 fold enrichment (6-mer frequency, TF over GST control) | 1.25 fold enrichment (6-mer frequency, TF over GST control) | 1.27 fold enrichment (6-mer frequency, TF over GST control)
CTGAAG | 1.02 fold enrichment (6-mer frequency, TF over GST control) | 1.14 fold enrichment (6-mer frequency, TF over GST control) | 1.11 fold enrichment (6-mer frequency, TF over GST control) | 1.08 fold enrichment (6-mer frequency, TF over GST control) | 1.11 fold enrichment (6-mer frequency, TF over GST control) | 1.02 fold enrichment (6-mer frequency, TF over GST control) | 1.05 fold enrichment (6-mer frequency, TF over GST control) | 1.04 fold enrichment (6-mer frequency, TF over GST control) | 1.01 fold enrichment (6-mer frequency, TF over GST control)
CCCACC | 1.17 fold enrichment (6-mer frequency, TF over GST control) | 1.26 fold enrichment (6-mer frequency, TF over GST control) | 1.11 fold enrichment (6-mer frequency, TF over GST control) | 1.15 fold enrichment (6-mer frequency, TF over GST control) | 1.15 fold enrichment (6-mer frequency, TF over GST control) | 1.2 fold enrichment (6-mer frequency, TF over GST control) | 1.18 fold enrichment (6-mer frequency, TF over GST control) | 1.13 fold enrichment (6-mer frequency, TF over GST control) | 1.16 fold enrichment (6-mer frequency, TF over GST control)
TGAACC | 1.17 fold enrichment (6-mer frequency, TF over GST control) | 1.25 fold enrichment (6-mer frequency, TF over GST control) | 1.17 fold enrichment (6-mer frequency, TF over GST control) | 1.1 fold enrichment (6-mer frequency, TF over GST control) | 1.15 fold enrichment (6-mer frequency, TF over GST control) | 1.16 fold enrichment (6-mer frequency, TF over GST control) | 1.15 fold enrichment (6-mer frequency, TF over GST control) | 1.15 fold enrichment (6-mer frequency, TF over GST control) | 1.12 fold enrichment (6-mer frequency, TF over GST control)
CCGATC | 1.38 fold enrichment (6-mer frequency, TF over GST control) | 1.25 fold enrichment (6-mer frequency, TF over GST control) | 1.21 fold enrichment (6-mer frequency, TF over GST control) | 1.24 fold enrichment (6-mer frequency, TF over GST control) | 1.28 fold enrichment (6-mer frequency, TF over GST control) | 1.24 fold enrichment (6-mer frequency, TF over GST control) | 1.18 fold enrichment (6-mer frequency, TF over GST control) | 1.17 fold enrichment (6-mer frequency, TF over GST control) | 1.17 fold enrichment (6-mer frequency, TF over GST control)
CTACCC | 1.27 fold enrichment (6-mer frequency, TF over GST control) | 1.32 fold enrichment (6-mer frequency, TF over GST control) | 1.4 fold enrichment (6-mer frequency, TF over GST control) | 1.36 fold enrichment (6-mer frequency, TF over GST control) | 1.33 fold enrichment (6-mer frequency, TF over GST control) | 1.27 fold enrichment (6-mer frequency, TF over GST control) | 1.31 fold enrichment (6-mer frequency, TF over GST control) | 1.34 fold enrichment (6-mer frequency, TF over GST control) | 1.31 fold enrichment (6-mer frequency, TF over GST control)
AAAATT | 1.35 fold enrichment (6-mer frequency, TF over GST control) | 1.34 fold enrichment (6-mer frequency, TF over GST control) | 1.38 fold enrichment (6-mer frequency, TF over GST control) | 1.28 fold enrichment (6-mer frequency, TF over GST control) | 1.34 fold enrichment (6-mer frequency, TF over GST control) | 1.26 fold enrichment (6-mer frequency, TF over GST control) | 1.32 fold enrichment (6-mer frequency, TF over GST control) | 1.45 fold enrichment (6-mer frequency, TF over GST control) | 1.33 fold enrichment (6-mer frequency, TF over GST control)
TGGGCT | 1.38 fold enrichment (6-mer frequency, TF over GST control) | 1.33 fold enrichment (6-mer frequency, TF over GST control) | 1.48 fold enrichment (6-mer frequency, TF over GST control) | 1.34 fold enrichment (6-mer frequency, TF over GST control) | 1.48 fold enrichment (6-mer frequency, TF over GST control) | 1.44 fold enrichment (6-mer frequency, TF over GST control) | 1.43 fold enrichment (6-mer frequency, TF over GST control) | 1.38 fold enrichment (6-mer frequency, TF over GST control) | 1.49 fold enrichment (6-mer frequency, TF over GST control)
